# Test results published in PubChem BioAssay AID652105 (National Center for Advancing Translational Sciences (NCATS), 2013).
# In all, about 330,000 compounds went through this assay and about 4,100 (1.2%) were called active. Not shown: some 2% with an inconclusive outcome. Only a selection was taken, and actives are over-represented in it overall. Unmarked numbers belong to inactive results. Rule for the calls: active = max response of -50% or lower; inconclusive = between -30% and -50%; inactive = -30% or higher.
# Biological target: Phosphatidylinositol 5-phosphate 4-kinase type-2 alpha (Homo sapiens) (UniProt P48426)
# Sequence (P48426 whole entry, looked up): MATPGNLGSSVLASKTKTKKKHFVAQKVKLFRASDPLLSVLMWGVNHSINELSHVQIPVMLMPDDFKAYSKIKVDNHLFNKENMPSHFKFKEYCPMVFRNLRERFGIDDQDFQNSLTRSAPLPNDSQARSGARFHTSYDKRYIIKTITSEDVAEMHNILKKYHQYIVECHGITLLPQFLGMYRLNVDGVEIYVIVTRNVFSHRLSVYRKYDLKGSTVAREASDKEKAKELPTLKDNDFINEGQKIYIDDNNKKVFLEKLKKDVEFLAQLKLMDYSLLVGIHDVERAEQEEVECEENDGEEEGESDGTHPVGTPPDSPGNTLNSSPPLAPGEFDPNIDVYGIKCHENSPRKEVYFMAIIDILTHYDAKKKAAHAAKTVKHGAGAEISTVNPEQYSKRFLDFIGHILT
# Assay: qHTS for Inhibitors of phosphatidylinositol 5-phosphate 4-kinase (PI5P4K); note: value at the top dose of about 77 µM
# Settings: PI5P4Kalpha enzyme, ADP-Glo luminescence, 60 min; hits give low values
# Summary of the method: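 Luminescence from ADP-Glo served as readout of PI5P4Kalpha activity in a qHTS format. Reaction: enzyme, substrate, compound, ATP at 5 microM final, 60 min at RT.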
# % is set by controls: 0 for no effect and ±100 for the full control effect.
row,SMILES,max response
1,CC1(C(=O)NS(=O)(=O)c2ccc(C#N)cc2)CCN1C(=O)CC1CCCC1 (centres undefined),0.461%
2,CSc1nnc(SCc2nc3sc(C(=O)O)c(C)c3c(=O)[nH]2)s1,-79.5% (active)
3,Cc1nc(C(F)(F)F)ccc1C(=O)N1CCC1(C)C(=O)NS(=O)(=O)c1ccccc1Cl (centres undefined),-2.74%
4,O=c1[nH]c2cccnc2n1-c1ccc([N+](=O)[O-])cc1,3.06%
5,COC(=O)c1ccc2nc(-c3ccc(Cl)cc3)c(Cc3cccc(F)c3)n2c1,7.01%
6,COc1ccc(C(C#N)=C2C=CC(=NO)c3ccccc32)cc1,-8.83%
7,COc1ccc(NC(=O)CNC(=O)Cc2ccccc2)cc1OC,-2.31%
8,CCCCC[C@@H]1C=C(C(=O)OCC)[C@H](c2ccccc2)N1S(=O)(=O)c1ccc(C)cc1,8.7%
9,Cc1ccc2nc(-c3ccco3)c(Cc3cccc(Cl)c3)n2c1,-20%
10,Cc1ccnc(N2CCCC(C(=O)NC3CC3)C2)n1 (centres undefined),-0.042%
11,O=C(N/N=C/c1cc2c(cc1Br)OCO2)C1COc2ccccc2O1 (centres undefined),0.44%
12,Cc1ccc(-c2c(C)n([O-])c3c([n+]2=O)CCC3)cc1,0.293%
13,Cc1ccc(/C=N/NC(=O)c2cc3ccccc3cc2O)o1,-60.2% (active)
14,O=c1[nH]n2c(-c3ccccc3)nc(O)c2c2ccccc12,-2.92%
15,CCCNC(=O)C1(C)CCN(Cc2csc(-c3ccc(Cl)cc3)n2)C1 (centres undefined),-11.7%
16,COc1ccc(C(C(=O)Nc2c(C)cccc2C)N2CCN(c3ccc(C)cc3)CC2)cc1 (centres undefined),5.89%
17,CS(=O)(=O)c1ccc2c(c1)SC1=NC(=O)/C(=C/c3ccco3)C(=N)N12,-79.5% (active)
18,COc1cc(/C=C2/C(=O)NN(c3ccc(F)cc3)C2=O)cc([N+](=O)[O-])c1O,-57.5% (active)
19,Oc1[nH]c2ccccc2c1N=Nc1c(F)c(F)c(F)c(F)c1F,1.14%
20,COc1ccc(NC(=O)C2Cc3c(-c4cccc(NC(C)=O)c4)ccnc3O2)cc1OC (centres undefined),-8.09%
21,CCC(c1nnnn1Cc1ccco1)N(CCc1ccccc1)Cc1cc2cccc(C)c2[nH]c1=O (centres undefined),-1.38%
22,O=C(O)c1ccccc1/C=N/Nc1ccc(S(=O)(=O)Nc2ccc(Cl)cc2)cc1[N+](=O)[O-],-7.22%
23,CCOC(=O)C1=CC[C@@H](c2ccncc2)N(S(=O)(=O)c2ccc(C)cc2)C1,-0.549%

row,SMILES,max response
1,CC(=O)N1Cc2cc(C(=O)NCc3cccc(F)c3)nc(-c3cccc(C4=CCCCC4)c3)c2[C@H]1CCO,12.2%
2,O=C1c2ccccc2S(=O)(=O)c2cc(N3CCN(c4ccccn4)CC3)ccc21,1.24%
3,O=C(Cc1cccs1)Nc1nnc(SCc2ccc(F)cc2)s1,6.84%
4,COc1ccccc1CNC(=O)c1cc(-c2cc(Cl)ccc2C)n[nH]1,-0.482%
5,C[C@H]1NS(=O)(=O)c2cc(Cl)ccc2O[C@@H]1c1ccccc1,4.12%
6,COc1ccc(OCCCC(=O)Nc2nnc(C3CCCO3)s2)cc1 (centres undefined),-53% (active)
7,C=CS(=O)c1sc(Cl)c(N2CCOCC2)c1[N+](=O)[O-] (centres undefined),-71.5% (active)
8,Cc1ccccc1Cn1c(C)c(C(=O)NCc2cccc(C(F)(F)F)c2)sc1=O,6.94%
9,CCc1nc2ccc(C(=O)N(C)CCN(C)C)cn2c1N(CC)CCOC,2.65%
10,COc1cccc(-c2cnc3c(NC(C)=O)cc(-c4cc(F)ccc4OC)cn23)c1,0.465%
11,COc1ccc(NC(=O)CCC(=O)Nc2nnc(C3CCCCC3)s2)cc1,0.477%
12,CCOC1=C2[C@@H](CN(S(=O)(=O)c3ccc(C)cc3)[C@H]2c2ccccc2F)[C@H]2C(=O)N(Cc3ccccc3)C(=O)[C@H]2C1,-0.38%
13,C=CCC[C@@H](CCCCC)OC(=O)/C=C/[C@@H](O)[C@H](O)C[C@H](O)CC=C,17.3%
14,COc1cc(C=C(OC(C)=O)c2ccc3c(c2)OCO3)cc(OC)c1OC,3.06%
15,CCOc1cc(/C=N/NC(=O)c2cc(-c3ccccc3)nc3ccccc23)ccc1O,1.21%
16,C[C@H]1CN(c2ccc(Br)cc2)C(=O)[C@@H]1CC(=O)Nc1ccc(Br)cc1,-1.71%
17,Cc1ccccc1-c1nc(NC(C)C)nc2cc(-c3ccccc3)sc12,8.32%
18,Cc1nc(Cl)c(C#N)c2c1CCCC2,-4.68%
19,CCCCC[C@H](C)N1C[C@@H](COCc2ccccc2)Oc2cc(N3CC[C@@H](N(C)C)C3)ccc2S1(=O)=O,27.1%
20,C#CCN(C[C@@H]1[C@@H](OC(=O)NC2CC2)[C@@H](OC(=O)NC2CC2)Cn2c(=O)ccc(=O)n21)S(=O)(=O)c1ccc(C)cc1,-1.14%
21,CC(C)C[C@H]1CNC(=O)C(=O)N1C[C@@H]1CCCN1C[C@H](Cc1ccccc1)N1C[C@H](CC(C)C)N(CC2CCCCCC2)C(=O)C1=O,-0.689%
22,O=C(c1cccnc1)N(c1cc2sc(=O)oc2c2ccccc12)S(=O)(=O)c1ccccc1,-69.2% (active)
23,CCCNC(=O)C1(C)CCN1C(=O)Cc1ccc(-c2ccccc2)cc1 (centres undefined),-2.28%

row,SMILES,max response
1,Nc1ncnc2c1ncn2[C@@H]1O[C@H](C(=O)N2CCCN(Cc3ccccc3F)CC2)[C@@H](O)[C@H]1O,1.03%
2,CC(=O)Nc1cccc(Nc2ccc(C#N)cc2)c1,1.81%
3,COc1ccc(CNC(=O)c2ccc(-c3cccnc3)c3ccoc23)cc1OC,0.62%
4,CC1(C(=O)Nc2cccc3c2CCCC3)CCN1C(=O)C1(c2ccccc2)CC1 (centres undefined),20.1%
5,COC(=O)[C@@]12C[C@@H](CC(=O)N3CCC(c4ccccc4)CC3)C(=O)N(Cc3ccccc3)C1=CCC(C)(C)C2,3.29%
6,CCOC(=O)c1ccn(S(=O)(=O)c2ccc(C)cc2)c1-c1ccccc1,12.7%
7,CCCCCCn1c(=O)n2n(c1=O)C[C@]1(OC(=O)NCc3ccc(OC)c(OC)c3)CN(S(=O)(=O)c3ccc(C)cc3)C[C@]1(O)C2,3.29%
8,Cc1cc(O)c(Sc2ccccc2)c(=O)o1,5.88%
9,CCC(C)CN1C(=O)CSCC1(C)C(=O)NCc1ccccc1 (centres undefined),-2.56%
10,CCOC(=O)C1=CC[C@@H](c2ccccc2)N(S(=O)(=O)c2ccc(C)cc2)[C@H]1c1cccc(OC)c1,4.01%
11,Cc1cc(Br)cn2c(Cc3ccccc3C(F)(F)F)c(C3CCCCC3)nc12,10.4%
12,CCCc1[nH]nc2c1C(C1CC=CCC1)C(C#N)=C(N)O2 (centres undefined),-60.2% (active)
13,O=C1/C(=C\c2ccc([N+](=O)[O-])cc2)CS(=O)(=O)C/C1=C/c1ccc([N+](=O)[O-])cc1,-83.1% (active)
14,O=C(NC(Cc1ccccc1)C(=O)N1CCCC(C(F)(F)F)C1)c1ccccc1 (centres undefined),11.8%
15,CN(C)C(=O)c1cccc(-c2cnc3sc(NCc4ccc5c(c4)OCO5)nn23)c1,-16.9%
16,COc1ccccc1Cc1c(-c2ccc(Cl)cc2)nc2ccc(Cl)cn12,-3.05%
17,COc1ccc(C(C)(NC(C)=O)c2nc(-c3ccc(S(C)(=O)=O)cc3)cs2)cc1 (centres undefined),-2.22%
18,CCc1nc2c(OCc3ccc(C(=O)OC)cc3)cccn2c1N(C)C(=O)C(C)C,-5.01%
19,Fc1cccc(Cc2c(-c3cccc(Cl)c3)nc3ccc(Br)cn23)c1,-13.9%
20,Cc1ccc(/C=C/C(=O)Nc2cc(S(=O)(=O)N3CCCCCC3)ccc2OCC(F)(F)F)o1,2.97%
21,CCc1c(N=O)c(-c2ccccc2)n(O)[n+]1[O-],-5.54%
22,CC[C@@H]1Cc2cc(O)ccc2C2=C1c1ccc(O)cc1C[C@H]2CC,-54.7% (active)
23,C=CC(=O)Nc1ccc(Nc2ccnc(Nc3ccc(N4CCN(C)CC4)cc3)n2)cc1,-68.9% (active)

row,SMILES,max response
1,O=C(Nc1ncc([N+](=O)[O-])s1)C1COc2ccccc2O1 (centres undefined),-21.4%
2,COc1ccc(Br)cc1/C=N/Nc1ccc(S(=O)(=O)Nc2ccccc2C(=O)O)cc1[N+](=O)[O-],-15.6%
3,COc1ccc(S(=O)(=O)N(C)CC(=O)N2CCCC2)cc1Cl,-1.95%
4,CCCCNC(=O)C[C@@H]1C[C@@]2(C(=O)OCC)CCC=C2N(Cc2cccc3ccccc23)C1=O,3.26%
5,NC(=O)CCN1CCN(S(=O)(=O)/C=C/c2ccccc2)CC1,0.132%
6,COc1ccc(C2=NN(C(C)=O)C(c3ccccc3)C2)cc1 (centres undefined),-5.07%
7,CCOC(=O)c1c(NC(=S)NC(=O)/C=C/c2cccs2)sc(C)c1C,-4.36%
8,O=C(Nc1ccc(S(=O)(=O)N2CCOCC2)cc1)C1CCN(S(=O)(=O)c2ccc(Cl)cc2)CC1,11.3%
9,COC(=O)c1sc2[nH]c(=S)n(N)c(=O)c2c1C,-60.5% (active)
10,CCOC(=O)[C@]12CCCC=C1N(CCC1=CCCCC1)C(=O)[C@H](CC(=O)NCCCOC)C2,-1.91%
11,Cc1cc(N2C(=O)C(O)=C(C(=O)c3ccc(C)o3)C2c2ccc(OCc3ccccc3)cc2)no1 (centres undefined),-59.9% (active)
12,N#Cc1c(-c2ccc(Cl)cc2)c2c([nH]c1=S)CCCC2,-61.4% (active)
13,COc1cccc(CNC(=O)[C@@H]2CCCN2C(=O)[C@@H]2CCCN2C(=O)c2ccccc2)c1,-1.24%
14,O=C1CCCC(O)=C1N=Nc1ccc2ncsc2c1,-66.1% (active)
15,COc1ccc(-c2nc3ccc(Br)cn3c2Cc2ccc(C)cc2)cc1OC,-8.6%
16,Cc1cccc(C)c1Cn1c(C)c(C(=O)NCc2cccc(Cl)c2)sc1=O,9.15%
17,O=C(NCc1ccco1)c1cccc(-c2ccc3nncn3c2)c1,5.11%
18,O=[n+]1c2c(n([O-])c3cc(Br)ccc31)CCC2,-56.6% (active)
19,CC(Sc1nnnn1C1CCCCC1)C(=O)O (centres undefined),-91% (active)
20,O=C(NC(c1ccc(-c2ccccc2)cc1)c1cnccn1)C1CCN(CCOc2ccc(Cl)cc2Cl)CC1 (centres undefined),31%
